Results as given in PubChem BioAssay (NCI).
Where “and” joins values, the source holds several entries; their conditions need not be identical. Equal entries are not always repeated. About 83,000 compounds went through this panel and 20% of them were active in at least one assay; those are over-represented in the sample as a whole.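 Values shown are percent growth following 48 h exposure of cells in 96-well plates to a single concentration of compound; below 10 was considered active.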 A number with no mark means an inactive call. Calls of active or inactive are those of the source.

Test system: MDA-MB-468 breast
Test: NCI-60 one-dose screen, 48 h (100 = growth as untreated, 0 = no growth, -100 = all killed)
Conditions: 10 µM unless noted

SMILES | growth
CCOC(=O)CCN(CC(C)C)C(=S)Nc1ccccc1 | 104%
CC(C)C(=O)Nc1nc2c(s1)CCCc1ccn(S(=O)(=O)c3ccccc3)c1-2 | 95.3%
O=C1/C(=C\C(Cl)=C/c2ccc([N+](=O)[O-])cc2)SC(=S)N1CCc1ccc(O)cc1 | -84.7% (active)
Cc1nn(-c2ccccc2)c(Oc2c(Cl)cccc2Cl)c1/C=N/N=c1\sc2ccccc2n1C | 39.7%
C#C[C@]1(O)CC[C@H]2[C@@H]3CC=C4c5sc(Nc6cccc(F)c6)nc5CC[C@]4(C)[C@H]3CC[C@@]21C | 3.86% (active)
COc1c(B(O)O)cccc1-c1nc2c(F)cc3n[nH]c(C)c3c2c2c1CCCC2 | -7.26% (active)
CN(C)c1ccc(/C=C/C(=O)c2ccc(-n3cc(CN4CCN(c5cc6c(cc5F)c(=O)c(C(=O)O)cn6C5CC5)CC4)nn3)cc2)cc1 | 32.9%
CC(C)c1ccc(-c2cnc3nonc3n2)cc1 | 21%
CCOC(=O)c1c(C(=O)OCC)c2cc(-c3ccn4c(C(=O)c5ccccc5)c(C(=O)OCC)c(C(=O)OCC)c4c3)ccn2c1C(=O)c1ccccc1 | 106%
Cc1ccc(C(=O)Nc2cccc(F)c2)cc1NC(=O)C1(c2ncnc3[nH]ccc23)CC1 | 85.8%
CC(C)(C)OC(=O)Nc1ccc(-c2cccc(Oc3ccc4nnc(Cl)n4n3)c2)cc1 | 61.9%
Cc1ccc(-c2nc3ccc(Cl)cc3c(=O)n2N2C(=O)CSC2c2ccccc2Cl)cc1 (centres undefined) | 107%
O=C(O)COc1ccc([N+](=O)[O-])cc1Cl | 104%
COc1cc(-c2nc(-c3nc4ccc(Cl)cc4[nH]3)cc3c2[nH]c2ccccc23)cc(OC)c1OC | 44.1%
Cn1cnc(-c2cc3nccc(Oc4ccc(NC(=S)NC(=O)Cc5ccccc5)cc4F)c3s2)c1 | 103%
Nc1nc(N)c2nc(CNc3ccc(C(=O)NC(CCC(=O)O)C(=O)O)cc3)cnc2n1 (centres undefined) | 13.1% and 12%
Oc1ccc(CN2CCC(N3CCOCC3)CC2)c2cccnc12 | 36.6%

SMILES | growth
Nc1ccccc1SC1CC(=O)N(c2ccc(Cl)c(Cl)c2)C1=O (centres undefined) | 80.4%
CCC1=C[C@@H]2C[C@]3(C(=O)OC)c4[nH]c5ccccc5c4CC[N@+](CC(=O)Nc4cc5c(cc4OC)N(C)[C@H]4[C@@](O)(C(=O)OC)[C@H](OC(C)=O)[C@]6(CC)C=CCN7CC[C@]54[C@@H]76)(C2)[C@H]13 | 111%
CC(C)CSc1nc(NN)c(C#N)c(-c2ccccc2)n1 | 98.2%
O=C(Nc1ccc(Br)cc1)Nc1cccc(Br)c1 | 27.2%
CCCCCCCCn1ccc2cc(NC(=O)Cn3cc(CN4CCN(CC)CC4)nn3)ccc21 | 62.1%
O=C1/C(=C/c2ccccc2)CCc2nc3ccccc3c(/C=C/c3ccc(Cl)cc3)c21 | 83.5%
O=C(Nc1cccc(Cn2c(=O)[nH]c3ccc(Oc4ncccn4)cc3c2=O)c1)c1cc(Cl)cc(Cl)c1 | 50.5%
CCOC(=O)n1cc(C2=C(c3cn(C)c4ccccc34)COC2=O)c2ccccc21 | 29.5%
CCN(CC)CCOc1nc2cc(OC)c(OC)cc2c2c1-c1ccc(OC)cc1C2=O | 84%
CCCCCC(=O)Oc1ccc(/C(=C(/C)Cc2ccc(OC)cc2)c2ccc(OCCCN(C)C)cc2)cc1 | 56.4%
CC(=O)OCc1nc(C#N)c(N(C)C)o1 | 94.1%
CCCn1ccnc1C(O)c1ccc(OCc2ccccc2)c(OC)c1 (centres undefined) | 90.5%
CC(C)[C@H]1COC(=O)N1[C@@H]1C(=O)N([C@@H](CCC(=O)N2CCN(C3CCCC3)CC2)C(=O)N[C@@H]2CCCc3ccccc32)[C@@H]1/C=C/c1cccc(Cl)c1 | -11.4% (active)
O=C(Nc1cc(F)cc2cccnc12)c1cnc(N2CCOCC2)cn1 | 18.5%
CC(C)NC[C@@H](C(=O)N1CCN(c2ncnc3c2[C@H](C)C[C@H]3O)CC1)c1ccc(Cl)cc1 | -18.7% (active)
ClCc1cccc(CSc2ncnc3c2ncn3Cc2cccc(CCl)c2)c1 | -89.3% (active)
CC(=O)[C@@]1(O)CC[C@H]2[C@@H]3CC[C@@H]4CC(=O)CC[C@]4(C)[C@H]3[C@@H](O)C[C@@]21C | 94.6%
